# Reference: PubChem BioAssay
# Calls of active or inactive are those of the source.
# Tests used:
# [1] = tested on: Plasmodium falciparum Sir2 (PF13_0152, Sir2A); experiment: Plasmodium falciparum Sir2A binding compounds – biochemical, small-molecule microarray, 635 nm fluorescence, primary screen (AID 1098); conditions: fluorescence 635 nm, higher = more signal;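 also: score merges spot fluorescence intensity with its signal-to-noise ratio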
# [2] = probe aDKK1 binding to arrayed compounds – biochemical, biotinylated probe, 635/667 nm fluorescence, primary screen (AID 1099); conditions: small-molecule microarray, higher = more signal;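 also: score merges 667nm spot fluorescence with signal to noise across triplicate slides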
# [3] = probe aCHRDL2 binding to arrayed compounds – biochemical, biotinylated probe, 635/667 nm fluorescence, primary screen (AID 1100); conditions: small-molecule microarray, higher = more signal
# [4] = change in splice reporter luminescence, either direction, cell-based, HEK293, spliceosome inhibition project, primary screen (AID 1101); conditions: HEK293 splicing luciferase reporter, 24 h, higher = more signal, called active from +8 up or from −8 down;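 also: HEK293 cells carrying a splicing-competent luciferase reporter gene; test concentration not given here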
# [5] = target: Fibroblast growth factor 10 (Homo sapiens) (UniProt O15520); experiment: compounds binding fibroblast growth factor 10 – biochemical, small-molecule microarray, 635 nm fluorescence, primary screen (AID 1102); conditions: FGF10 binding, fluorescence 635 nm, higher = more signal
# [6] = tested on: glycogen synthase kinase-3 (GSK3A per assay name; protocol says GSK3B); experiment: compounds binding glycogen synthase kinase-3 – biochemical, small-molecule microarray, 635 nm fluorescence, GSK3A, primary screen (AID 1103); conditions: fluorescence 635 nm, higher = more signal; also: the record names both GSK3A and GSK3B
# [7] = target: Epidermal growth factor receptor (Homo sapiens) (UniProt P00533); experiment: compounds binding epidermal growth factor receptor – biochemical, small-molecule microarray, 635 nm fluorescence, primary screen (AID 1104); conditions: EGFR binding, higher = more signal;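 also: score merges 667 nm emission intensity with spot signal to noise over triplicate slides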
# [8] = target: Follistatin-related protein 3 (Homo sapiens) (UniProt O95633); experiment: compounds binding follistatin-related protein 3 – biochemical, small-molecule microarray, 635 nm fluorescence, primary screen (AID 1105); conditions: FSTL3 binding, higher = more signal;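 also: score merges emission near 667 nm and signal to noise per printed spot across three slides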
# [9] = target: Dickkopf-related protein 1 (Homo sapiens) (UniProt O94907); experiment: small molecules binding DKK1 protein – biochemical, small-molecule microarray, 635 nm fluorescence scan, primary screen (AID 1106); conditions: higher = more signal;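 also: score merges emission near 667 nm with signal to noise over three replicate slides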
# [10] = tested on: Inhibin beta A chain (activin A); experiment: small molecules binding activin A – biochemical, small-molecule microarray, 635 nm fluorescence scan, primary screen (AID 1107); conditions: INHBA, higher = more signal;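 also: mouse activin A protein probed at 4.33 µg/mL on printed slides; score merges bound-protein fluorescence near 667 nm with spot signal-to-noise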
# [11] = tested on: Human papillomavirus type 1a protein E7 (residues 44-93); experiment: small molecules binding HPV E7 44-93 – biochemical, small-molecule microarray, residues 44-93, 635 nm fluorescence, primary screen (AID 1108); conditions: fluorescence 635 nm, higher = more signal;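 also: E7 fragment applied at 1 µg/mL in TBST for 1 h at 4 C; score combines spot fluorescence with its signal to noise ratio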
# [12] = hepatitis C replication reporter changes, two-sided – Huh7 cells, luciferase reporter, HCV replication inhibitor project, primary screen (AID 1109); conditions: Huh7 HCV replicon luciferase reporter, 48 h; higher = more signal;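 also: huh7 hepatoma cells harbouring a luciferase neomycin HCV replicon reporter; luciferase luminescence as measure of HCV replicon replication; test concentration not given here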
# [13] = target: Left-right determination factor 2 (Homo sapiens) (UniProt O00292); experiment: small molecules binding LEFTY2 protein – biochemical, small-molecule microarray, 635 nm fluorescence scan, primary screen (AID 1110); conditions: higher = more signal
# [14] = target: Calmodulin-1 (Homo sapiens) (UniProt P0DP23); experiment: small molecules binding calmodulin-1 with EGTA – biochemical, small-molecule microarray, Cy5-labelled CALM1, profiling panel (AID 1111); conditions: Cy5-CALM1 binding fluorescence, higher = more signal;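 also: labelled calmodulin applied in Tris saline Tween buffer holding calcium plus EGTA and DTT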
# [15] = target: Calmodulin-1 (Homo sapiens) (UniProt P0DP23); experiment: small molecules binding Ca-loaded calmodulin-1 – biochemical, small-molecule microarray, Cy5-labelled CALM1, plus calcium, artefact control for SMM control-protein annotation, profiling panel (AID 1112); conditions: Cy5-CALM1 binding fluorescence, higher = more signal;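 also: score merges spot fluorescence with signal to noise from triplicate slides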
# [16] = probe aWnt5a binding to arrayed compounds – biochemical, biotinylated probe, 635/667 nm fluorescence, primary screen (AID 1113); conditions: small-molecule microarray, higher = more signal;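 also: score merges 667 nm fluorescence intensity with signal-to-noise per printed feature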
# [17] = probe aShh binding to arrayed compounds – biochemical, biotinylated probe, 635/667 nm fluorescence, primary screen (AID 1114); conditions: small-molecule microarray, higher = more signal;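 also: probe is biotin-labelled aShh protein from a stem cell growth factor screen; measures binding of labelled protein to compounds printed on the slide; score merges feature fluorescence at 667 nm with signal-to-noise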
# [18] = probe aNog binding to arrayed compounds – biochemical, biotinylated probe, 635/667 nm fluorescence, primary screen (AID 1115); conditions: small-molecule microarray, higher = more signal;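 also: probe is biotinylated aNog protein used at 0.15 µg/mL for 1 h at 4 C; z-score combines 667 nm fluorescence of each spot with its signal to noise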
# [19] = target: Torsin-1A-interacting protein 1 (Homo sapiens) (UniProt Q5JTV8); experiment: compound microarray binding of lysate hLAP1 – cell lysate, small-molecule microarray, COS7 lysate, 635/667 nm fluorescence, primary screen (AID 1116); conditions: 635 nm fluorescence, higher = more signal
# [20] = target: Alpha-bungarotoxin (Bungarus multicinctus) (UniProt P60615); experiment: compounds binding labelled alpha-BTX control protein – biochemical, small-molecule microarray, Alexa647 label, 635/667 nm fluorescence, artefact control for SMM control protein annotation, profiling panel (AID 1117); conditions: alpha-BTX-A647 binding fluorescence, higher = more signal
# Chain of Alpha-bungarotoxin (Bungarus multicinctus) (P60615 whole entry, looked up): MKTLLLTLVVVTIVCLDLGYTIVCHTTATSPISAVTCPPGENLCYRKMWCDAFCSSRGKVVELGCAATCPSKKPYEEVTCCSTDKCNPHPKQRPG
# Chain of Fibroblast growth factor 10 (Homo sapiens) (O15520 whole entry, looked up): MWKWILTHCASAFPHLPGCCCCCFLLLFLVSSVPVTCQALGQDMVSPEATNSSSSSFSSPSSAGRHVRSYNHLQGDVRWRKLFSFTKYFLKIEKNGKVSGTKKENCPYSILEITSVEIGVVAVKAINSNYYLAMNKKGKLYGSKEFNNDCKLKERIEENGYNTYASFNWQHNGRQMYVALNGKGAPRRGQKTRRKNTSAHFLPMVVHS
# Chain of Dickkopf-related protein 1 (Homo sapiens) (O94907 whole entry, looked up): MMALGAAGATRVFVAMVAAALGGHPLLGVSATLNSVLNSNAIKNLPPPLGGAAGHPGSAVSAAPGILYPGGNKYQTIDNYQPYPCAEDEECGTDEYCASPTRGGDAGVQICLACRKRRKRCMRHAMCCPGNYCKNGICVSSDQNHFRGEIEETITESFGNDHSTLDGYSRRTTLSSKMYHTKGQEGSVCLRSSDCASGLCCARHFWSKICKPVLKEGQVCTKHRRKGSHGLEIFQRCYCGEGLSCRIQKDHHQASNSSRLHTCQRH
# Chain of Epidermal growth factor receptor (Homo sapiens) (P00533 whole entry, looked up): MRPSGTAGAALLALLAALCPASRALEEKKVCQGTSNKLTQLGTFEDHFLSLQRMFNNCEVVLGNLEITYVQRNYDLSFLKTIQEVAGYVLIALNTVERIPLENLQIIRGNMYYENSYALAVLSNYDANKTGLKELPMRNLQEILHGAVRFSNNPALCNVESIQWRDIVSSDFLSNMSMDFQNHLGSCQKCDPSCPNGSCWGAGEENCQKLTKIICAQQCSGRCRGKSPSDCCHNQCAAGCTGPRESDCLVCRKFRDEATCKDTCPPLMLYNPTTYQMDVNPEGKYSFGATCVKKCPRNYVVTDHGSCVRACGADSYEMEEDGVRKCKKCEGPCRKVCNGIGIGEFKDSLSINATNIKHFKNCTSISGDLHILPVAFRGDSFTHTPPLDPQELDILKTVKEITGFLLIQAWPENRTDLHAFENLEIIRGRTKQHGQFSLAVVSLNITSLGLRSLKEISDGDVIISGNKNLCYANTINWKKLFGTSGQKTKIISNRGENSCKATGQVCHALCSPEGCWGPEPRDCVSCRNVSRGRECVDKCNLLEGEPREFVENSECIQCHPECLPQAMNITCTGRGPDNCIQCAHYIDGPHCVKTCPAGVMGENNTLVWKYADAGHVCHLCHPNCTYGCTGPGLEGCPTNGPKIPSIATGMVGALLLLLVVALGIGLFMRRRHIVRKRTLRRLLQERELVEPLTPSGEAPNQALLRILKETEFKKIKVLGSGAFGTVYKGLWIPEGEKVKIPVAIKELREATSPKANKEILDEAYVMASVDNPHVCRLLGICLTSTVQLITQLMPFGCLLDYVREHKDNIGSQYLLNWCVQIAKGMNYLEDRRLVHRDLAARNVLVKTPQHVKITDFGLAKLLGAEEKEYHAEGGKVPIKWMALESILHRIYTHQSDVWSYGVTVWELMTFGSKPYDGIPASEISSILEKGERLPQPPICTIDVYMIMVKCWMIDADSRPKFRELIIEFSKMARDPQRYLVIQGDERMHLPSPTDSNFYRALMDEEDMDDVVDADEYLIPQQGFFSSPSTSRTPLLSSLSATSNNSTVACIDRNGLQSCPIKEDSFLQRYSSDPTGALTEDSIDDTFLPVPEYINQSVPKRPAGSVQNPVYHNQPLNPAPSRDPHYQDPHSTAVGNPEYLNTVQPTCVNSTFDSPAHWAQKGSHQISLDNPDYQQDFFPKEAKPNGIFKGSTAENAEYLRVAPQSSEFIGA
# Chain of Left-right determination factor 2 (Homo sapiens) (O00292 whole entry, looked up): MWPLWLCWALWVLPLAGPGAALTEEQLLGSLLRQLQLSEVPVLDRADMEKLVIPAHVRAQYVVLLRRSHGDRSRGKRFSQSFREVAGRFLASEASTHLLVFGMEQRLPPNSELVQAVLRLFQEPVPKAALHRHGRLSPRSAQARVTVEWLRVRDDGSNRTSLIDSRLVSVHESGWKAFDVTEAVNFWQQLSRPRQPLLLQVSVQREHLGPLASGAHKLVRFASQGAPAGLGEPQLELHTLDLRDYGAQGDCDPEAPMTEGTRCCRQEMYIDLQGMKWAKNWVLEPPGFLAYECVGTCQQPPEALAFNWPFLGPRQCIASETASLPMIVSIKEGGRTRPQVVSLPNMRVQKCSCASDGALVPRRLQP
# Chain of Follistatin-related protein 3 (Homo sapiens) (O95633 whole entry, looked up): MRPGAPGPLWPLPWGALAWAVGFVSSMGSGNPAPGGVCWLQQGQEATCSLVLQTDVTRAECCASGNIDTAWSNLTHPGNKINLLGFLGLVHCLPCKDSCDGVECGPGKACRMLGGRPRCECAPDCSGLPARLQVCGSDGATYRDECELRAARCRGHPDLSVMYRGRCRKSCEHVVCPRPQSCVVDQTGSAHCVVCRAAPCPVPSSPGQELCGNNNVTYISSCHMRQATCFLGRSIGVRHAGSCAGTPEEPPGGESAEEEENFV
# Chain of Torsin-1A-interacting protein 1 (Homo sapiens) (Q5JTV8 whole entry, looked up): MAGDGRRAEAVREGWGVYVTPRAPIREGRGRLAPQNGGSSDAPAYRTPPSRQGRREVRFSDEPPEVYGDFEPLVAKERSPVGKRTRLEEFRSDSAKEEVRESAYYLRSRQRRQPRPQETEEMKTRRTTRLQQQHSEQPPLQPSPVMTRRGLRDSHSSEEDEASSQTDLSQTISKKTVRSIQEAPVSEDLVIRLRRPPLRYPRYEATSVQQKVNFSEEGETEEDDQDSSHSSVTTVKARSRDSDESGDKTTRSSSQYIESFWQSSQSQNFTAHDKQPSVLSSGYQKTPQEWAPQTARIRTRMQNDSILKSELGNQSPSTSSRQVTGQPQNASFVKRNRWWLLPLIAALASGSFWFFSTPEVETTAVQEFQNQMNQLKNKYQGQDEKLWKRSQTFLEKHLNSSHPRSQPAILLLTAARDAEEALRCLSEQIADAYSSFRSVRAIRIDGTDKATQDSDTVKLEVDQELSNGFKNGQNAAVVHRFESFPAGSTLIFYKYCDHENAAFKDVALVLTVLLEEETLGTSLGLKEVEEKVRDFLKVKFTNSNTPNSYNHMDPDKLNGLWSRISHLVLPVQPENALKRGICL
SMILES,composite z-score [1],composite z-score [2],composite z-score [3],z-score [4],composite z-score [5],composite z-score [6],composite z-score [7],composite z-score [8],composite z-score [9],composite z-score [10],composite z-score [11],z-score [12],composite z-score [13],composite z-score [14],composite z-score [15],composite z-score [16],composite z-score [17],composite z-score [18],composite z-score [19],composite z-score [20]
Cc1ccc(S[C@]2(C(=O)NCCCN(C)C)CC(=O)N(Cc3cc(C(F)(F)F)cc(C(F)(F)F)c3)[C@@H]2c2ccc(CO)cc2)cc1,-1,-0.214,0.495,0.269 (inactive),-1.11,-0.655,-0.675,0.259,-1.62,0.798,-0.224,0.478,-0.286,0.136,0.499,-0.152,-0.0769,-0.29,0.523,0.182
C=C(C)[C@@H]1CC=C(C(O)C2C=CC3C(=O)N(C)C(=O)C3N2Nc2ccccc2)CC1 (stereo not given in full),0.433,0.344,0.581,1.98 (inactive),1.03,1.03,0.928,1.42,1.11,1.43,1.35,-0.626,0.658,-0.27,-0.74,0.0004,-0.142,-0.144,0.296,0.429
[N-]=[N+]=Nc1ccccc1[C@H]1OC(c2ccc(OCCCO)cc2)=N[C@@]1(CCS(=O)(=O)c1ccccc1)C(N)=O,1.53,1.01,1.37,-1.36 (inactive),1.12,0.915,-0.541,-0.0805,0.0979,1.26,0.321,-0.268,-0.154,1.41,0.389,0.161,0.117,-0.939,1.71,1.92
C=CC(=C)[C@H]1Oc2ccccc2S(=O)(=O)N2CCC[C@@H]12,-0.0608,-0.144,-0.0159,-0.629 (inactive),-0.249,-0.486,0.0976,-0.0111,0.317,1.07,-1.24,-3.25,0.0569,-0.523,-0.536,-0.138,-0.0211,-0.353,-0.448,0.279
CCCCN1CC=CC23O[C@@H]4C=CCCOC(=O)C4[C@H]2C(=O)N(CCCCCCO)[C@@H]3C1=O (stereo not given in full),1.45,-0.466,-0.112,0.705 (inactive),-1.22,-0.163,-0.677,-0.187,-1.21,-0.39,0.748,-0.485,-1.11,-0.235,-0.0631,-0.274,-0.117,-0.413,0.999,-0.324
CCCC[C@@H]1C[C@H]1[C@@H](NC(=O)C(C)(C)C)c1ccc(C(F)(F)F)cc1,-0.0923,0.767,1.44,-2.95 (inactive),-1.23,-0.266,-1.76,-1.63,-1.61,0.328,0.946,-1.71,-1.61,1.18,1.3,-0.203,0.102,1.52,0.473,-0.0729
COC(=O)C(CC#Cc1ccc2c(c1)[C@]1(C(=O)N2)[C@H](C(=O)Nc2nc3ccccc3s2)[C@H]2C(=O)O[C@H](c3ccccc3)[C@H](c3ccccc3)N2[C@@H]1c1ccccc1OCCO)C(=O)OC,1.61,0.473,0.561,1.44 (inactive),0.904,1.24,0.282,0.701,0.193,0.303,1.17,-2.55,0.286,1.42,0.504,-0.0346,0.257,0.733,1.01,2.31
COC(=O)[C@@]1(Cc2ccc(OC)cc2)[C@H]2c3cc(C(=O)N4CCCC4)n(CCN4CNCC4=O)c3C[C@H]2CN1C(=O)c1ccccc1,1.8,2.4,1.41,0.908 (inactive),1.03,-0.16,0.656,-0.711,-0.462,0.949,0.218,-0.0994,-0.0543,1.14,0.751,1.19,2.77,2.43,1.11,-0.169
CCCCCCc1nc(-c2ccc(OC)nc2)cc2c1[Si](C(C)C)(C(C)C)O[C@H]2c1ccccc1,1.33,-0.0653,-0.459,-0.0107 (inactive),0.289,-0.0539,0.31,0.633,0.117,0.318,-0.103,-0.657,0.28,-0.0918,0.176,-0.176,0.108,-0.234,-0.476,0.0237
O=C1c2ccccc2[C@](Cc2ccccc2I)(C(=O)NCCN2CCOCC2)[C@H](c2ccc(CO)cc2)N1C1CCCCC1,0.979,1.04,0.77,0.821 (inactive),0.82,1.3,0.499,1.24,0.941,0.821,0.994,-2.48,0.804,1.13,0.315,0.0286,0.359,0.0308,0.494,1.83
COCCOC(=O)N1C(=O)[C@@]2(c3cc(C#CC4(O)CCCCCC4)ccc31)[C@H](c1ccccc1OCCO)N1[C@H](c3ccccc3)[C@H](c3ccccc3)OC(=O)[C@H]1[C@@H]2C(=O)N1CCN(c2ncccn2)CC1,0.892,0.0468,-0.0635,0.514 (inactive),1.12,1.03,0.484,1.18,0.991,0.244,0.0525,-2.18,0.46,0.156,-0.0855,-0.0944,0.0328,0.612,1.35,0.509
COc1cc(COC(C)=O)ccc1OC(C)=O,0.0968,1.85,0.285,-0.309 (inactive),0.301,0.578,1.04,0.505,1.17,0.47,0.793,-0.785,0.44,0.434,-0.156,0.731,-0.093,-0.0878,0.299,-0.0551
CC(C)NC(=O)[C@@H]1c2ccccc2C(=O)N(C2Cc3ccccc3C2)[C@H]1c1ccc(CO)cc1,0.959,0.172,0.749,-0.535 (inactive),0.16,0.726,-0.477,0.0389,-0.224,0.175,1.41,-1.31,0.25,0.344,-0.225,0.0142,-0.366,-0.449,0.724,0.399
CN(C)CCCC[C@@H]1NC(=O)[C@@H]2C[C@H](C(=O)NCCCCCCN)[C@H](c3cccc(OCCO)c3)N2C1=O,0.891,0.956,0.584,-0.502 (inactive),0.894,1.22,0.0249,0.0587,0.603,0.6,1.29,0.484,0.45,1.23,0.827,-0.0455,0.876,1.13,2.88,2.63
CCS[C@H]1[C@@H](C(=O)O)[C@H](c2ccc(C)cc2)N(S(=O)(=O)c2ccc(C)cc2)[C@@H]1CC,0.673,0.686,0.907,0.269 (inactive),1.14,0.793,0.0771,1.1,-0.0423,0.626,1.39,0.841,0.0041,0.83,0.0072,-0.1,-0.0035,1.11,0.827,0.834
COC(=O)[C@@]1(CCS(=O)(=O)c2ccccc2)N=C(c2ccc(OCCCO)cc2)O[C@H]1c1ccccc1CN=[N+]=[N-],1.21,1.11,1.2,0.362 (inactive),0.336,1.24,0.143,1.01,-0.0332,0.799,0.797,-2.38,-0.343,1.72,0.373,-0.0539,0.0469,0.647,1.13,0.829
COc1ccc(C(=O)Nc2ccc(CN3C(=O)[C@]4(O[C@H](CCO)[C@@H]([Si](C)(C)c5ccc(OC)cc5)[C@@H]4C)c4ccccc43)cc2)cc1,1.21,-0.122,0.326,-3.38 (inactive),0.708,0.762,0.231,1.02,0.241,1.3,1,-5.09,0.202,0.564,-0.314,0.026,0.014,-0.226,0.432,0.509
COc1cc2c(cc1O)C(C1CC1)N(Cc1sc3ccccc3c1Cl)CC2 (stereo not given),1.25,0.147,0.652,-1.57 (inactive),-0.326,0.135,-0.0122,-0.05,-0.467,1.48,1.39,-2.87,-0.423,0.131,0.469,-0.0977,0.0062,0.173,1.26,0.281
